Source: publication PMC7862700, “An all-to-all approach to the identification of sequence-specific readers for epigenetic DNA modifications on cytosine”

Experiments:
Experiment in all cases: DAPPL (digital affinity profiling via proximity ligation, sequencing); 10 mM Tris-HCl pH 7.5, 50 mM NaCl, 1 mM DTT, 4% glycerol, room temperature, 30 min; GST-TFs on glutathione beads, 16-mer random dsDNA library, 0.1% formaldehyde crosslink after washing; high values mean tight binding
FEV = target: T1, FEV (Homo sapiens, UniProt Q99581 1-238); details: protein: recombinant; tags: N-terminal GST; dsDNA, one strand shown
T1 sequence: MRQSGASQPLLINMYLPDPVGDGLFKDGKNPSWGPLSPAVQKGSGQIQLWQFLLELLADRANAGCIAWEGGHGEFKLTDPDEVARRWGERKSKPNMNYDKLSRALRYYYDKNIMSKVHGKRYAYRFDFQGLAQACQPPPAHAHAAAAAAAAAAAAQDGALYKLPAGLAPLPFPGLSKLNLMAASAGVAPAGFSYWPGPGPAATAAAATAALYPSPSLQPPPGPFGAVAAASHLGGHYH
Summary of the method: (§1)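 Yeast served to express human transcription factors as GST fusions, which were then captured on glutathione beads and labelled with DNA barcodes. Pooled with a tag-only sample, they were incubated with 200 nmole of a 16-mer random double-stranded DNA library for 30 min at room temperature in Tris/NaCl/DTT/glycerol buffer, washed, crosslinked with 0.1% formaldehyde, ligated by proximity, amplified by PCR and sequenced. Dividing each hexamer's read frequency for a factor by its frequency for the tag-only sample gives the binding signal.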

ETV5 = ETV5 (Homo sapiens, UniProt P41161 1-510); details: protein: recombinant; tags: N-terminal GST; dsDNA, one strand shown
Summary of the method: as §1

HSF1 = HSF1 (Homo sapiens, UniProt Q00613 1-529); details: protein: recombinant; tags: N-terminal GST; chain copies: 3; dsDNA, one strand shown
Summary of the method: as §1

SPIC = target: T2, SPIC (Homo sapiens, UniProt Q8N5J4 1-248); details: protein: recombinant; tags: N-terminal GST; dsDNA, one strand shown
T2 sequence: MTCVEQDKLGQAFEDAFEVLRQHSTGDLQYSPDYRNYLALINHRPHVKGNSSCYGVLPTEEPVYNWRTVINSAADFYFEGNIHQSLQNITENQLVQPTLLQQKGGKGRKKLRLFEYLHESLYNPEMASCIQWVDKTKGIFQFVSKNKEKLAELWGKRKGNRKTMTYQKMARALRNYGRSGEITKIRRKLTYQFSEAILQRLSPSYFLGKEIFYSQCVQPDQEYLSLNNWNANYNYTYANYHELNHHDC
Summary of the method: as §1

ELF4 = ELF4 (Homo sapiens, UniProt Q99607 1-663); details: protein: recombinant; tags: N-terminal GST; dsDNA, one strand shown
Summary of the method: as §1

ELK4 = target: T3, ELK4 (Homo sapiens, UniProt P28324-2 1-405); details: protein: recombinant; tags: N-terminal GST; dsDNA, one strand shown
T3 sequence: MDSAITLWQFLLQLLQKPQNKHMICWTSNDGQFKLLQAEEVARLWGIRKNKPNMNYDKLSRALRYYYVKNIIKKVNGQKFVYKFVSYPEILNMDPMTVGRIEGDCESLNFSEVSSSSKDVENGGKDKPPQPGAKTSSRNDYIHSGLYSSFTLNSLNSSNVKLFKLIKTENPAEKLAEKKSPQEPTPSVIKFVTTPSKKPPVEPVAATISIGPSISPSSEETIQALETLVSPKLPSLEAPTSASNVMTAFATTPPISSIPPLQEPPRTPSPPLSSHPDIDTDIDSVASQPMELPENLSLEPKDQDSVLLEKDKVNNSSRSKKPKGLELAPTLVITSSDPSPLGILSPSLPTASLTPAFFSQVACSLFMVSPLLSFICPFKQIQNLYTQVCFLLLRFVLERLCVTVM
Summary of the method: as §1

ETV2 = target: T4, ETV2 (Homo sapiens, UniProt O00321 1-342); details: protein: recombinant; tags: N-terminal GST; dsDNA, one strand shown
T4 sequence: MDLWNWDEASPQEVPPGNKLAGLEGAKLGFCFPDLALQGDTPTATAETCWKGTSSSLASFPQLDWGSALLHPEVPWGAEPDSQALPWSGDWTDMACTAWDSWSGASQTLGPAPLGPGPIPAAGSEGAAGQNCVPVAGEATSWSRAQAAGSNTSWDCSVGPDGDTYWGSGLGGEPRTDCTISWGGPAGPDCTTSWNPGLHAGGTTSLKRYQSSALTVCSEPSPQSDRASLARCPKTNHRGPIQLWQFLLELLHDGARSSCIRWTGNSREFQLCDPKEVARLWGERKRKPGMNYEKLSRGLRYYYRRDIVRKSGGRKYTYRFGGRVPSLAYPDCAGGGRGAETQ
Summary of the method: as §1

ELF3 = target: T5, ELF3 (Homo sapiens, UniProt P78545 1-371); details: protein: recombinant; tags: N-terminal GST; dsDNA, one strand shown
T5 sequence: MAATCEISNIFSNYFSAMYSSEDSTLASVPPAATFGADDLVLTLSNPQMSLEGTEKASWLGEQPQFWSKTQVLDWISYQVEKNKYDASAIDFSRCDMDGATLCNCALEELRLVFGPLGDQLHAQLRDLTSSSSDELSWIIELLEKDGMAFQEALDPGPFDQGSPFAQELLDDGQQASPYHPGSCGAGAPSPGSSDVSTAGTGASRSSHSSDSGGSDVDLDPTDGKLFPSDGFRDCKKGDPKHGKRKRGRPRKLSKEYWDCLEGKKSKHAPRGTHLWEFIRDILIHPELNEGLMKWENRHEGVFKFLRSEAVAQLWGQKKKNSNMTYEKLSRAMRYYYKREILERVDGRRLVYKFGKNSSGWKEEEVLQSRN
Summary of the method: as §1

CRX = CRX (Homo sapiens, UniProt O43186 1-299); details: protein: recombinant; tags: N-terminal GST; dsDNA, one strand shown
Summary of the method: as §1

ETV1 = ETV1 (Homo sapiens, UniProt P50549 1-477); details: protein: recombinant; tags: N-terminal GST; dsDNA, one strand shown
Summary of the method: as §1

ERF = target: T6, ERF (Homo sapiens, UniProt P50548 1-548); details: protein: recombinant; tags: N-terminal GST; dsDNA, one strand shown
T6 sequence: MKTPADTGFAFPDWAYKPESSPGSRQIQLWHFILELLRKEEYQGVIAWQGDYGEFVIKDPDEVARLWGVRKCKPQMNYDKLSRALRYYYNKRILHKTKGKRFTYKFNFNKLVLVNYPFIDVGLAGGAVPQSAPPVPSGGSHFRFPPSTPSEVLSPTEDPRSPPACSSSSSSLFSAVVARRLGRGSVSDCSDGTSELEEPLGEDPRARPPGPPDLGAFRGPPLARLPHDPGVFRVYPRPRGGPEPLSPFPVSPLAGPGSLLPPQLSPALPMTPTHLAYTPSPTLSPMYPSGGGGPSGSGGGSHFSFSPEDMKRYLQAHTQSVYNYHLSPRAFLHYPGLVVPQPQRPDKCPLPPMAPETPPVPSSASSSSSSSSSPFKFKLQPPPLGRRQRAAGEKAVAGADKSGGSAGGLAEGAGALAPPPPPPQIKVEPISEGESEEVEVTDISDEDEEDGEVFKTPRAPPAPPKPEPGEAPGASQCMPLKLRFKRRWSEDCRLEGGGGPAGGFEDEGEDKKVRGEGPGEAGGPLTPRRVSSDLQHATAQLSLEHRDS
Summary of the method: as §1

ETV3L = target: T7, ETV3L (Homo sapiens, UniProt Q6ZN32 1-361); details: protein: recombinant; tags: N-terminal GST; dsDNA, one strand shown
T7 sequence: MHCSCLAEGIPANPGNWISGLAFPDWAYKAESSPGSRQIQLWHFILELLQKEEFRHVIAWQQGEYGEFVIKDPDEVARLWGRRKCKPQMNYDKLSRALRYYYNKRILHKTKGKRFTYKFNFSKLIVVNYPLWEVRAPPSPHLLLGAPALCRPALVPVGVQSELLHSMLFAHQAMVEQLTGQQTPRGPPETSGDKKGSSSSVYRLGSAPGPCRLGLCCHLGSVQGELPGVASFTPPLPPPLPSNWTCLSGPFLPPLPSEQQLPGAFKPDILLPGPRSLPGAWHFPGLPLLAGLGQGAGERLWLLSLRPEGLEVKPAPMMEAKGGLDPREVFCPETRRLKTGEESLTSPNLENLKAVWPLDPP
Summary of the method: as §1

ETS2 = target: T8, ETS2 (Homo sapiens, UniProt P15036 1-469); details: protein: recombinant; tags: N-terminal GST; dsDNA, one strand shown
T8 sequence: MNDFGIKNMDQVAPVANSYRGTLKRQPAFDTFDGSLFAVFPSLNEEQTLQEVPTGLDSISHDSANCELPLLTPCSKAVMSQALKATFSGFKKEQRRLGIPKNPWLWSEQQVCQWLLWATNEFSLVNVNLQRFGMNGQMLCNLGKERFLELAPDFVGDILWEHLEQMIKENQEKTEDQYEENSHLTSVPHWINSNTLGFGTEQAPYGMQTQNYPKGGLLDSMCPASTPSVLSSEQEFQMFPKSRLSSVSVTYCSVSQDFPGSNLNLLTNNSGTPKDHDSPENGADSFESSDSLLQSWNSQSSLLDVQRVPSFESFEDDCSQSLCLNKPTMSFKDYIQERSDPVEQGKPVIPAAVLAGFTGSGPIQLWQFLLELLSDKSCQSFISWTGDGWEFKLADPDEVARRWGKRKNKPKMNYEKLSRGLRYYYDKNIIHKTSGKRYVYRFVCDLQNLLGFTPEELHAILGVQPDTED
Summary of the method: as §1

SPDEF = target: T9, SPDEF (Homo sapiens, UniProt O95238 1-335); details: protein: recombinant; tags: N-terminal GST; dsDNA, one strand shown
T9 sequence: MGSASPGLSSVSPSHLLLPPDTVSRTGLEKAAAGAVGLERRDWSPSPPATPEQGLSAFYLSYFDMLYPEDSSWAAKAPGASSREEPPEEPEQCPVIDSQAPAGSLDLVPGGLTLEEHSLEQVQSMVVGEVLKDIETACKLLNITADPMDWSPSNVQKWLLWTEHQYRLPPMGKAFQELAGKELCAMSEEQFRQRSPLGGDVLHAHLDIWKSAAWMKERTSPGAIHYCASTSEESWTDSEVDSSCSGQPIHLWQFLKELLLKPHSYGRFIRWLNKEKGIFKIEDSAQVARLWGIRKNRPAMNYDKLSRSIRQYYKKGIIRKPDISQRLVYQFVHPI
Summary of the method: as §1

ETV7 = target: T10, ETV7 (Homo sapiens, UniProt Q9Y603 1-341); details: protein: recombinant; tags: N-terminal GST; dsDNA, one strand shown
T10 sequence: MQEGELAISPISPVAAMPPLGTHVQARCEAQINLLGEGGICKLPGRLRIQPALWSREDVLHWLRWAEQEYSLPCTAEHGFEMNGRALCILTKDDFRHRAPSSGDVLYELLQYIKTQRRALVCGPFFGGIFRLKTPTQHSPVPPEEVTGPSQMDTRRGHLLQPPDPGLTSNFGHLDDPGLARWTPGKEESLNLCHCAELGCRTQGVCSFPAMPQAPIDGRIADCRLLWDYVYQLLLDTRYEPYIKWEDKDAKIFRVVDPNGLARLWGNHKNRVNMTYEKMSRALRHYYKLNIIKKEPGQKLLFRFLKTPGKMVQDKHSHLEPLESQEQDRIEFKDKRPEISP
Summary of the method: as §1

ELF5 = target: T11, ELF5 (Homo sapiens, UniProt Q9UKW6-2 1-255); details: protein: recombinant; tags: N-terminal GST; dsDNA, one strand shown
T11 sequence: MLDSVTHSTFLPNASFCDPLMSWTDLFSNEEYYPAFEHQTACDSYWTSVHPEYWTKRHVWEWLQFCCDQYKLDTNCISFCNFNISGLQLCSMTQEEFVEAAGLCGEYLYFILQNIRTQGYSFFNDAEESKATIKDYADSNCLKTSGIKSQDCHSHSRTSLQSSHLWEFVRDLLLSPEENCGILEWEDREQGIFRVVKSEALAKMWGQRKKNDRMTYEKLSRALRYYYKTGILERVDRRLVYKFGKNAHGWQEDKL
Summary of the method: as §1

ETV3 = target: T12, ETV3 (Homo sapiens, UniProt P41162-2 1-143); details: protein: recombinant; tags: N-terminal GST; dsDNA, one strand shown
T12 sequence: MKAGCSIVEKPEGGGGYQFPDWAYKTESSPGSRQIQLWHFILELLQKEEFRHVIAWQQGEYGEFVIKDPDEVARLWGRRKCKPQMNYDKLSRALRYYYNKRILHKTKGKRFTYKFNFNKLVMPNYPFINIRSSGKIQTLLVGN
Summary of the method: as §1

ETV6 = ETV6 (Homo sapiens, UniProt P41212 1-452); details: protein: recombinant; tags: N-terminal GST; dsDNA, one strand shown
Summary of the method: as §1

Sequence of CRX (O43186 whole entry): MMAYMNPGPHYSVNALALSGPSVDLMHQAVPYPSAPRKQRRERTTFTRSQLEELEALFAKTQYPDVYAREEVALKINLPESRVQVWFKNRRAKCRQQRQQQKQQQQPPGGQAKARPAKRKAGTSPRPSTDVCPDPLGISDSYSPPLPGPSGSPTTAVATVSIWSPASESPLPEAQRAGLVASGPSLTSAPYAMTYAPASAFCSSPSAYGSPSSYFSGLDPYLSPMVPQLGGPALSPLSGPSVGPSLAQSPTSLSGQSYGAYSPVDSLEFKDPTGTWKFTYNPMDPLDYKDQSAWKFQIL
Sequence of ELF4 (Q99607 whole entry): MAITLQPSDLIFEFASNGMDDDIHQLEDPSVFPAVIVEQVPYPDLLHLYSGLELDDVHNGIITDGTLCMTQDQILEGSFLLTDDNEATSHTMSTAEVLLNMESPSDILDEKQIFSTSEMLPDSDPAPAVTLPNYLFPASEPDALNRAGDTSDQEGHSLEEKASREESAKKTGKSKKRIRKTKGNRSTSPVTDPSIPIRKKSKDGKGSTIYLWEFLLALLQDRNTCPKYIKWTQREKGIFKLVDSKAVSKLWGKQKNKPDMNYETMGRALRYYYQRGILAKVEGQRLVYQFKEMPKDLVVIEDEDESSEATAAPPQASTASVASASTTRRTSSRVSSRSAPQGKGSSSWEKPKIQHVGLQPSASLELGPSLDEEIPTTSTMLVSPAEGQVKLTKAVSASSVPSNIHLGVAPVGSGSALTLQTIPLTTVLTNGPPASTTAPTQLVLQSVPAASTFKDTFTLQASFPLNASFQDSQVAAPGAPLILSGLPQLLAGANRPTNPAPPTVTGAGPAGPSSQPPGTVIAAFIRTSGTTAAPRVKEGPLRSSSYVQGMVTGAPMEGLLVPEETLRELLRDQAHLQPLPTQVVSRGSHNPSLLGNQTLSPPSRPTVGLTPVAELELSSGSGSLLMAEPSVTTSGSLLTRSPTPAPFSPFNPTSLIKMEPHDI
Sequence of ETV1 (P50549 whole entry): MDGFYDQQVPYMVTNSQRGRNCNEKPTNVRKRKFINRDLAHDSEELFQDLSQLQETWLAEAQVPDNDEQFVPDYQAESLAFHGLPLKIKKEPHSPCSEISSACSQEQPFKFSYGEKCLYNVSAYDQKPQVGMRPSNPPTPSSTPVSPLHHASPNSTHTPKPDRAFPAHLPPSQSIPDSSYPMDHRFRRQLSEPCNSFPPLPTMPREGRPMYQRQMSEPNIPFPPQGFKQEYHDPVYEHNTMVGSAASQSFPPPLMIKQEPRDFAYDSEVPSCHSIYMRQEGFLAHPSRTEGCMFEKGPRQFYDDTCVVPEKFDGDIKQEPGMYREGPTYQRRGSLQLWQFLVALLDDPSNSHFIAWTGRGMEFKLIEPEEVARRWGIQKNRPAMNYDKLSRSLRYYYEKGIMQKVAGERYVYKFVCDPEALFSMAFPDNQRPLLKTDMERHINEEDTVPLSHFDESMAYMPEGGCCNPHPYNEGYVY
Sequence of ETV6 (P41212 whole entry): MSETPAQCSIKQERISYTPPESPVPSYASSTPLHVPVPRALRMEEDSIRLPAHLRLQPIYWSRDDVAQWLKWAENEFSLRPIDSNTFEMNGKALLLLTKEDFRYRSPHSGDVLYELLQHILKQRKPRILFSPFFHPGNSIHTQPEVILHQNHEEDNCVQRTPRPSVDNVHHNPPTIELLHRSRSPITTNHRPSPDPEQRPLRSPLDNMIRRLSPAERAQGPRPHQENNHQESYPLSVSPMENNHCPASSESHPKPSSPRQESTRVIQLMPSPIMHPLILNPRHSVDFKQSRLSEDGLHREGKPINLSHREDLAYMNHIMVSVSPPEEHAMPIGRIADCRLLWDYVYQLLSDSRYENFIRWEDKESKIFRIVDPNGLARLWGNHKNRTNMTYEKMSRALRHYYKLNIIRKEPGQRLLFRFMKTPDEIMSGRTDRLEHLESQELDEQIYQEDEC
Sequence of HSF1 (Q00613 whole entry): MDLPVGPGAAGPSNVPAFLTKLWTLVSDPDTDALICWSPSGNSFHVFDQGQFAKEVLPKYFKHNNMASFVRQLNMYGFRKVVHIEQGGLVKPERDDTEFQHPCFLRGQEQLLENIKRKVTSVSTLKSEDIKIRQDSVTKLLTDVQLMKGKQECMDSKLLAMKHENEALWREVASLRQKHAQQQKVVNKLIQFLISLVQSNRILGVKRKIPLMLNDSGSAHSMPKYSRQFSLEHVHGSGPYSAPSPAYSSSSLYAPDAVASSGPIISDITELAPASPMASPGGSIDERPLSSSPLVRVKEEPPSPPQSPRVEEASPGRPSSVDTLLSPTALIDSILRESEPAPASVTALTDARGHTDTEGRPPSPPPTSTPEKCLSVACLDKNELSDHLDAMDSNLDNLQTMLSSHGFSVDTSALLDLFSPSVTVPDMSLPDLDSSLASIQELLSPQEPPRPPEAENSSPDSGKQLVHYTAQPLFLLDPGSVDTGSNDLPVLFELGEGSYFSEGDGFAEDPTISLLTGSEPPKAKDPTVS
Sequence of ETV5 (P41161 whole entry): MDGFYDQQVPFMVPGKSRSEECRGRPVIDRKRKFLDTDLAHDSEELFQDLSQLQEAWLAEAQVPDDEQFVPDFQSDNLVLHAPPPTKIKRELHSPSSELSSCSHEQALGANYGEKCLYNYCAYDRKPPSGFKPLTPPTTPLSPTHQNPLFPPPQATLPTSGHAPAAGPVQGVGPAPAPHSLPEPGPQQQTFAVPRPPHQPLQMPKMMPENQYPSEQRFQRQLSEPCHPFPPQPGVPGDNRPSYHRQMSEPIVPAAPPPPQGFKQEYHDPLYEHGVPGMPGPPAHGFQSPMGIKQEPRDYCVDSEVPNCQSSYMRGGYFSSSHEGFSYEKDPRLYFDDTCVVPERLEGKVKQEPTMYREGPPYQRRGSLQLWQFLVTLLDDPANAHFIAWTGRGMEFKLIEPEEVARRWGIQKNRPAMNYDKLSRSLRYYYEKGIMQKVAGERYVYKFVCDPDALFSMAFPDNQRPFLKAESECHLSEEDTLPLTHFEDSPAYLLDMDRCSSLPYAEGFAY

CGACTC
binding signal (FEV): 1.42 fold enrichment (6-mer frequency, TF over GST control)
binding signal (ETV5): 1.44 fold enrichment (6-mer frequency, TF over GST control)
binding signal (HSF1): 1.37 fold enrichment (6-mer frequency, TF over GST control)
binding signal (SPIC): 1.64 fold enrichment (6-mer frequency, TF over GST control)
binding signal (ELF4): 1.41 fold enrichment (6-mer frequency, TF over GST control)
binding signal (ELK4): 1.35 fold enrichment (6-mer frequency, TF over GST control)
binding signal (ETV2): 1.34 fold enrichment (6-mer frequency, TF over GST control)
binding signal (ELF3): 1.25 fold enrichment (6-mer frequency, TF over GST control)
binding signal (CRX): 1.31 fold enrichment (6-mer frequency, TF over GST control)
binding signal (ETV1): 1.41 fold enrichment (6-mer frequency, TF over GST control)
binding signal (ERF): 1.59 fold enrichment (6-mer frequency, TF over GST control)
binding signal (ETV3L): 1.36 fold enrichment (6-mer frequency, TF over GST control)
binding signal (ETS2): 1.38 fold enrichment (6-mer frequency, TF over GST control)
binding signal (SPDEF): 1.29 fold enrichment (6-mer frequency, TF over GST control)
binding signal (ETV7): 1.29 fold enrichment (6-mer frequency, TF over GST control)
binding signal (ELF5): 1.33 fold enrichment (6-mer frequency, TF over GST control)
binding signal (ETV3): 1.29 fold enrichment (6-mer frequency, TF over GST control)
binding signal (ETV6): 1.38 fold enrichment (6-mer frequency, TF over GST control)
